Measured values as given in PubChem BioAssay AID2685 (National Center for Advancing Translational Sciences (NCATS), 2010).
Hit rate of the full screen: of about 320,000 compounds, about 2,100 (0.66%) were called active. Another 53% or so got no clear call; they are omitted. Calls come from the whole dose curve; as a rule, active = well fitted inhibition curve with a large enough effect in the signal ratio, with a control signal flat (not every such curve was filed as active); inconclusive = small, poorly fitted or top-dose-only effect, or effect the other way, or a change in a side signal; inactive = flat fitted curve, though single readings scatter; the % refers to the signal ratio. Shown is part of a subset that was picked to be rich in actives.

Test: qHTS Assay for Lipid Storage Modulators in Drosophila S3 Cells;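 for cell number change: cells counted by Cell Tracker Red CMTPX staining in the red channel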; for lipid storage change, negative = inhibition: % is set by controls: 0 for no effect and ±100 for the full control effect
Conditions: BODIPY lipid droplet fluorescence, 18-24 h, cells fed with added oleic acid; cell number change: measured here: cell count max response; series mostly up to 46.1 µM; lipid storage change, negative = inhibition: at the top concentration
Summary of the method: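 Laser-scanning cytometry quantifies lipid droplet accumulation (500–530 nm total intensity; droplet/cell object ratio) in oleic acid-fed (400 uM added) Drosophila S3 cells treated with a concentration series. 20 uM Triacsin C defined 100% inhibition.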
Potency is the fitted concentration of half-maximal effect.

SMILES | lipid storage change, negative = inhibition | cell number change [%] | outcome | Potency
O=C(NC(Cc1ccccc1)C(=O)O)/C(=C\c1ccc(Cl)cc1)NC(=O)c1ccco1 (stereo not drawn) |  |  |  | 0.0411 µM (active)
Cc1ccc(C)n1NC(=O)c1ccc(Cl)cc1Cl | 17.2% (inactive) | 0.742 |  | 
CCc1ccc(C(=O)COC(=O)CNC(=O)CNC(=O)Cc2ccccc2)cc1 |  | -4.14 | inactive | 
CCOc1ccc(S(=O)(=O)N/N=C(\C)C2CCCCC2)cc1 |  | -18.4 |  | 20.6 µM (active)
Cc1ccc(C(=O)Nc2ccc(C(=O)N3CCCCC3)cc2)o1 | 19.2% (inactive) |  |  | 
COc1ccc(N2C(=S)N=C(Nc3cccc(C)c3)C23CCCCC3)cc1 | 7.3% (inactive) | -6.29 |  | 
CCCCn1c(CN2CCN(c3ccc(F)cc3)CC2)nc2c1c(=O)n(C)c(=O)n2C | 5.72% (inactive) | 2.55 |  | 
C[C@H](NC(=O)C1CCN(S(=O)(=O)c2ccccc2)CC1)C(=O)NCc1ccc(F)cc1 | 25.5% (inactive) |  |  | 
COc1ccc2oc(C(=O)OC(C)C(=O)Nc3ccc(N4CCOCC4)cc3)c(C)c2c1 (stereo not drawn) |  | -30.5 |  | 7.31 µM (active)
CC(NC(=O)c1cc(S(=O)(=O)N2CCCC2)ccc1Cl)c1ccccn1 (stereo not drawn) | 11.6% (inactive) | 12.8 |  | 
CCCN(C(=O)C1=COCCO1)c1c(N)n(Cc2ccccc2)c(=O)[nH]c1=O | 5.43% [at 0.0737 µM] (inactive) | -8.42 |  | 
Cc1ccc(N2CCN(/N=C/c3ccccc3)CC2)cc1 | -18.6% (inactive) | -1.14 |  | 
COc1ccc(N2CCN(C(=O)COC(=O)/C=C/c3ccc(OC(F)F)cc3)CC2)cc1 | 12.6% (inactive) |  |  | 
CCN(CC)c1ccc(/C=N/NC(=O)C(O)(c2ccccc2)c2ccccc2)o1 |  | -15.7 |  | 20.6 µM (active)
Nc1c(C(=O)NC2CCCCC2)nsc1C(=O)OCC(=O)NC1CCCCC1 | 22.9% (inactive) | -16.5 |  | 
C=CCNC(=S)NNC(=O)C(CCCC)CC(C)O (stereo not drawn) |  | -5.26 |  | 29.1 µM (active)
CC(SCc1ccccc1)C(=O)Nc1ccccc1-c1ccccc1 (stereo not drawn) | -6.56% (inactive) | 8.62 |  | 
CCOC(=O)COc1ccc(S(=O)(=O)NCc2ccncc2)cc1 | -23.8% (inactive) |  |  | 
Cn1cnnc1SCC(=O)Nc1ccc(F)cc1F | 16% (inactive) | -0.713 |  | 
N#C/C(=C/c1ccc(OCc2ccc(C(=O)O)cc2)cc1)C(=O)Nc1ccccc1 | 0.353% (inactive) | 14.9 |  | 
Cc1ccc(CN2CCN(/N=C/c3sccc3C)CC2)c(C)c1 | 20.6% (inactive) | -17.1 |  | 
O=S(=O)(Nc1ccc(Cc2ccncc2)cc1)c1ccc(Cl)cc1 | 5.23% (inactive) | 4.35 |  | 
Cc1ccc(-c2csc(NC(=O)C3=COCCO3)n2)cc1 |  | -0.453 | inactive | 
COC(=O)C(C)SC1=N/C(=C/c2ccc(-n3cncn3)cc2)C(=O)N1 (stereo not drawn) | -24.9% (inactive) | -12.1 |  | 
COc1ccc(N(C(=O)Cc2cccs2)C(C(=O)NC2CCCC2)c2ccncc2)cc1OC (stereo not drawn) |  | 16.1 | inactive | 
COc1ccc(NC(=O)Cc2ccc(C)c(C)c2)cc1Cl | -18.4% (inactive) | -32.8 |  | 
CCOc1cc(C2C(C#N)=C(N)SC(N)=C2C#N)ccc1OCCN1CCOCC1 |  |  | inactive | 
